Measurements as given in PubChem BioAssay (NCATS).
Several values for one entry are separate records, joined by “and”; a condition that tells them apart may be missing. Equal values may be shown once. Inconclusive results are not listed. Activity calls are given as the source filed them. Unless noted, calls follow the shape of the dose curve; as a rule, active = well fitted curve in the direction sought with a large enough effect; inconclusive = small, poorly fitted or top-dose-only effect, or another doubt; inactive = no such curve, though single readings can be large; an effect the other way counts as inactive or inconclusive.

Experiments:
[1] = AP1 Signaling Pathway (AID 357; active = well fitted curve in either direction with a large enough effect, not every such curve was filed as active;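 also: ME-180 reporter cells stimulated with EGF at its EC50 level; % is scaled to controls: 0 for no effect and ±100 for the full control effect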); conditions: ME-180 AP-1-bla reporter, EGF-induced, beta-lactamase ratio, 5 h
Outline: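 Modulation of EGF-driven AP-1 transcription was assessed with a beta-lactamase reporter in ME-180 cells. Compound and EC50 EGF were co-incubated 5 hours at 37 °C before 2.5-hour CCF4 loading at room temperature and dual-emission reading.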

[2] = biological target: Cytochrome P450 1A2 (Homo sapiens) (UniProt P05177); experiment: p450-cyp1a2 (AID 410; calls by dose curve; also: potency is read from the fitted curve at half-maximal effect); conditions: recombinant CYP1A2, luciferin-ME demethylation, luminescence; series mostly up to 57 µM
Outline: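 20nM CYP1A2 with 100uM Luciferin-ME (at Km) in 100mM KPO4; compound preincubated 10 min, NADPH regeneration added, 60 min at room temperature. Luciferin quantified by luminescence after detection reagent; normalized to 57 uM furafylline.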

[3] = NFAT Signaling Pathway (AID 444; active = well fitted curve in either direction with a large enough effect, not every such curve was filed as active;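 also: carbachol stimulus at about its EC50 of 1 µM final; % is scaled to controls: 0 for no effect and ±100 for the full control effect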); conditions: Jurkat NFAT-bla M1, carbachol, beta-lactamase ratio, 5 h
Outline: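 Jurkat cells with NFAT-driven β-lactamase reporter and co-expressed M1 receptor, stimulated with carbachol (final 1 uM, ~EC50), compound titration, 5 h at 37 °C. CCF4 loaded 1 h at RT; 460/530 nm ratio gave %activity and AC50.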

[4] = Stat Signaling Pathway (AID 446; active = well fitted curve in either direction with a large enough effect, not every such curve was filed as active;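 also: ME-180 cervical cancer cells given 40 pM IL-6 alongside compound; SIE-controlled beta-lactamase reporter measured as 460/530 nm FRET emission ratio; % is scaled to controls: 0 for no effect and ±100 for the full control effect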); conditions: ME-180 (cervical carcinoma) SIE beta-lactamase reporter, IL-6 stimulated, 5 h; at 17.2 µM (top of the series)
Outline: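 IL-6/STAT signaling read in ME-180 cells via an SIE beta-lactamase reporter. Stimulus was 40 pM IL-6 (its AC50) for 5 hrs, so both activation and inhibition register.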

[5] = biological target: Glucocorticoid receptor (Homo sapiens) (UniProt P04150); experiment: GR-GFP Redistribution (AID 450;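 active = compounds whose dose series gives a full or clear partial fitted curve of increased nuclear translocation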; also: potency is read from the fitted curve at half-maximal effect); conditions: U2OS GR-GFP nuclear translocation, laser cytometry, 2 h
[6] = biological target: Glucocorticoid receptor (Homo sapiens) (UniProt P04150); experiment: GR-EFC Redistribution (AID 451; calls by dose curve; also: potency is read from the fitted curve at half-maximal effect); conditions: CHO-K1 GR-EFC translocation, beta-gal luminescence, 2 h
Outline: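 CHO-K1 cells expressing nuclear EA and GR-ED fragments of b-gal; compounds titrated up to 46 uM final, 2 h at 37 C. GR nuclear translocation read as complemented b-gal luminescence after 1 h RT detection.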

[7] = biological target: Mitogen-activated protein kinase 10 (Mus musculus) (UniProt Q61831); experiment: JNK3 AlphaScreen Assay (AID 530; active = well fitted curve in either direction with a large enough effect, not every such curve was filed as active;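 also: kinase came from lysate of stimulated human HepG2 cells; signal reports phosphorylation of biotinylated GST-cJun 1-79 at Ser73 with 10 µM ATP; % is scaled to controls: 0 for no effect and ±100 for the full control effect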); conditions: JNK3 lysate, c-Jun phosphorylation; series mostly up to 57.1 µM
Outline: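 Pre-activated (IL-1β/TNFα) JNK3 in HepG2 lysates phosphorylates biotin-GST-cJun(1-79), 10 uM ATP; anti-phospho-cJun(Ser73) AlphaScreen read at room temperature, pH 7.6 Tris buffer. Compounds pre-incubated 15 min as titrations.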

[8] = biological target: 3',5'-cyclic-AMP phosphodiesterase 4B (Homo sapiens) (UniProt Q07343); experiment: qHTS Assay for Inhibitors of PDE-IV (AID 607; active = well fitted activation curve with a large enough effect in the main read-out, with a control signal flat, not every such curve was filed as active; also: % of control where 0% means no effect); conditions: HEK293 ACTOne CNG channel cells, membrane potential fluorescence; series mostly up to 22.9 µM
Outline: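 Live HEK293 cells with a modified cyclic nucleotide-gated (CNG) channel report intracellular cAMP via membrane-potential dye fluorescence (ex 535/em 590 nm). Endogenous PDE-IV was targeted. Compounds were tested at up to 22.9 uM final; RO 20-1724 100 uM served as control.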

[9] = biological target: Guanine nucleotide-binding protein G(i) subunit alpha-1 (Homo sapiens) (UniProt P63096); experiment: qHTS Assay for Inhibitors of RGS12 GoLoco Motif Activity (Green Fluorophore) (AID 879); conditions: Galphai1/FITC-RGS12 GoLoco peptide, fluorescence polarization; series mostly up to 57.1 µM;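 also: 0% = labeled peptide with Gαi1 and full inhibition = labeled peptide alone without protein; negative values mean loss of peptide binding seen as reduced polarization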
Outline: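 Fluorescence polarization assay: 50 nM Gαi1 with 10 nM FITC-labeled RGS12 GoLoco peptide in 10 mM Tris pH 7.5, 150 mM NaCl, 0.1 mM GDP, 0.05% NP40, 10 min at room temperature with compound.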

[10] = biological target: Cytochrome P450 2C9 (Homo sapiens) (UniProt P11712); experiment: qHTS Assay for Inhibitors and Substrates of Cytochrome P450 2C9 (AID 883); conditions: recombinant CYP2C9, luciferin-H luminescence, 60 min; series mostly up to 57.1 µM; also: % is scaled to controls: 0 for no effect and ±100 for the full control effect; nearly all actives have a fitted effect of over 60% in size
Outline: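 10nM CYP2C9 + 100uM Luciferin-H (=KM), 25mM KPO4; cpd 10 min 37C; NADPH regen, 60 min 37C; stop/detect with P450 Glo-Buffer 20 min; luminescence. Norm. to 57uM sulphaphenazole as full inhibition.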

[11] = biological target: Cytochrome P450 3A4 (Homo sapiens) (UniProt P08684); experiment: qHTS Assay for Activators of Cytochrome P450 3A4 (AID 885); conditions: recombinant CYP3A4, Luciferin-PPXE luminescence, 60 min; series mostly up to 57.1 µM; also: nearly all actives have a fitted effect of over 65% in size
Outline: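 Quantitative HTS format: compounds preincubated with 20nM human CYP3A4 and Luciferin-PPXE substrate at KM, reaction started by NADPH regeneration, stopped after 60 min, luciferase luminescence read 20 min later.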

[12] = biological target: Cytochrome P450 2D6 (Homo sapiens) (UniProt P10635); experiment: qHTS Assay for Inhibitors and Substrates of Cytochrome P450 2D6 (AID 891); conditions: recombinant CYP2D6, luciferin-ME EGE luminescence; series mostly up to 57.1 µM; also: potency is read from the fitted curve at half-maximal effect; nearly all actives have a fitted effect of over 60% in size
Outline: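 Human CYP2D6 (5 nM) with 30 uM Luciferin-ME EGE (at Km) in 100 mM KPO4, compound preincubated 10 min, then NADPH regeneration system for 60 min at room temperature. Luciferin read by luminescence; normalized to 1.43 uM quinidine.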

[13] = biological target: Cytochrome P450 2C19 (Homo sapiens) (UniProt P33261); experiment: qHTS Assay for Inhibitors and Substrates of Cytochrome P450 2C19 (AID 899); conditions: recombinant CYP2C19, luciferin-H EGE luminescence; series mostly up to 57.1 µM; also: potency is read from the fitted curve at half-maximal effect; nearly all actives have a fitted effect of over 60% in size
Outline: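 Luminescent read-out of luciferin formed from Luciferin-H EGE (10uM, equal to KM). Enzyme 5nM in 50mM KPO4; compound added, 10 min at 37C, then NADPH regenerating system for 60 min at 37C. Full inhibition defined by 57uM ketoconazole.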

[14] = biological target: Pyruvate kinase (Leishmania mexicana) (UniProt Q27686); experiment: qHTS Validation Assay for Inhibitors of Leishmania Mexicana Pyruvate Kinase (AID 945);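 also: 0% = DMSO only neutral control wells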; conditions: purified L. mexicana pyruvate kinase, enzyme activity, E451W mutant enzyme; series mostly up to 57.5 µM
Outline: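 Pyruvate kinase activity of E451W LmPYK (0.2 nM) was followed as ATP output after 1 h at room temperature with 0.5 mM PEP and 0.1 mM ADP, detected by PKLight luminescence.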

[15] = biological target: Pyruvate kinase PKM (Homo sapiens) (UniProt P14618); experiment: qHTS Assay for Activators of Human Muscle Pyruvate Kinase (AID 954; active = well fitted curve in the direction sought with a large enough effect, not every such curve was filed as active;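 also: 0% = uninhibited enzyme and -100% = no enzyme or full thiadiazolimine inhibition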); conditions: purified human muscle pyruvate kinase, luciferase-coupled luminescence, 1 h; series mostly up to 57.5 µM
Outline: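 Enzyme was run at intermediate activity so both inhibitors and activators could be detected. ATP formed from ADP and PEP by 0.1 nM human PKM2 during a 1 h room-temperature incubation was quantified by coupled luciferase luminescence.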

[16] = biological target: Alpha-galactosidase A (Homo sapiens) (UniProt P06280); experiment: Counterscreen for Glucocerebrosidase Inhibitors: qHTS Assay for Human alpha-Galactosidase at pH 4.5 (AID 992); conditions: purified enzyme, fluorogenic substrate; series mostly up to 76.9 µM; also: 0% is about no effect
Outline: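 Read-out is 4-methylumbelliferone fluorescence (365 nm excitation, 440 nm emission) after a pH 10 NaOH/glycine stop. Reactions held 2 nM enzyme and 80 uM substrate at pH 4.5 for 20 min at room temperature.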

[17] = biological target: alpha-glucosidase (Oryza sativa, rice) (UniProt Q653V4); experiment: Counterscreen for Glucocerebrosidase Inhibitors: qHTS Assay for Rice alpha-Glucosidase at pH 5.0 (AID 997); conditions: rice alpha-glucosidase enzyme activity; series mostly up to 76.9 µM;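 also: 0% = full activity with enzyme and -100% = basal without enzyme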
Outline: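 Rice alpha-glucosidase (4 nM final) with 400 uM 4-methylumbelliferyl-alpha-D-glucopyranoside in citrate buffer pH 5.0, 20 min at room temperature, stopped at pH 10; fluorescence 365/440 nm, compounds 0.7 nM–77 uM, AC50 from Hill fits.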

[18] = qHTS Assay for Lipid Storage Modulators (AID 1519; calls by dose curve); conditions: Drosophila S3 cells, BODIPY lipid droplet/cell ratio, laser cytometry, cells loaded with oleic acid
Outline: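 Cells seeded at 5,000 per well were treated with compounds over a concentration series and loaded with oleic acid (400 uM, as added). Lipid droplet fluorescence (488 nm excitation, 500-530 nm channel) was read by laser-scanning cytometry and normalized to 20 uM Triacsin C.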

[19] = biological target: Ubiquitin carboxyl-terminal hydrolase 1 (Homo sapiens) (UniProt O94782); experiment: Inhibitors of USP1/UAF1: Pilot qHTS (AID 504865); conditions: purified USP1/UAF1, Ub-rhodamine cleavage fluorescence; series mostly up to 114 µM;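 also: rhodamine fluorescence freed from ubiquitin-rhodamine substrate followed over time; top concentration of the series differs between compounds; % is scaled to controls: 0 for no effect and ±100 for the full control effect; nearly all actives have a fitted effect of over 35% in size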
Outline: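 USP1/UAF1 complex at 1 nM preincubated 15 min at room temperature with compound, then Ub-Rho substrate added at 150 nM final. Fluorescence (480/540 nm) read kinetically in 50 mM HEPES pH 7.8, 0.5 mM EDTA, 1 mM TCEP, 0.1 mg/ml BSA, 0.01% Tween-20.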

[20] = biological target: DNA dC->dU-editing enzyme APOBEC-3G (Homo sapiens) (UniProt Q9HC16); experiment: qHTS for inhibitors of Vif-A3G interactions: Validation (AID 588379); conditions: Vif-A3G protein interaction assay; series mostly up to 46.1 µM; also: 0% is about no effect
Outline: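 HeLa cells stably expressing Vif and A3G-eYFP, 700 cells/well, incubated overnight at 37 deg C, then exposed to compound overnight at 37 deg C. Inhibition of Vif-mediated degradation read as increased yellow fluorescence (Ex 488/Em 500-530) by laser-scanning cytometry.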

[21] = tested on: Zika virus NS2B-NS3 protease; experiment: Primary screen GU AMC qHTS for Zika virus inhibitors (AID 1347154); conditions: Zika NS2B-NS3 unlinked protease, AMC fluorogenic substrate; series mostly up to 54.1 µM;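 also: 0% = no-inhibitor control and -100% = no-enzyme control; nearly all actives have a fitted effect of over 70% in size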
Outline: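 Unlinked Zika NS2B hydrophilic domain–NS3 protease complex at 25 nM in 10 mM Tris-HCl pH 8.0, 0.01% Tween 20, with an AMC peptide substrate. Fluorescence change (340/450 nm) over 15 min at room temperature, normalized to controls, fitted to 4-parameter Hill.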

[22] = biological target: Rap guanine nucleotide exchange factor 3 (Homo sapiens) (UniProt O95398); experiment: Confirmatory qHTS for agonist of cAMP-regulated guanine nucleotide exchange factor 3 (EPAC1) (AID 1645881); conditions: EPAC1 Rap1B BODIPY-GDP exchange fluorescence, 100% = cAMP control response; series mostly up to 154 µM;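 also: EPAC1 catalysed release of BODIPY-GDP from Rap1B seen as fluorescence loss; nearly all actives have a fitted effect of over 75% in size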
[23] = biological target: Rap guanine nucleotide exchange factor 4 (Homo sapiens) (UniProt Q8WZA2); experiment: Confirmatory qHTS for agonist of cAMP-regulated guanine nucleotide exchange factor 4 (EPAC2) (AID 1645884); conditions: EPAC2 GEF activity, Rap1B-BODIPY-GDP fluorescence, percent relative to cAMP agonist control; series mostly up to 154 µM;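 also: nucleotide exchange releases bodipy-GDP from Rap1 and this lowers its fluorescence; % is scaled to controls: 0 for no effect and ±100 for the full control effect; nearly all actives have a fitted effect of over 65% in size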
[24] = Primary qHTS for small molecule stabilizers of the endoplasmic reticulum resident proteome: Secreted ER Calcium Modulated Protein (SERCaMP) assay (AID 1508630); conditions: SH-SY5Y GLuc-SERCaMP (Gaussia luciferase released on ER calcium loss) secretion, thapsigargin, luminescence; series mostly up to 38.4 µM; also: % is scaled to controls: 0 for no effect and ±100 for the full control effect
Outline: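 GLuc-SERCaMP-expressing SH-SY5Y cells, pretreated 16 h with compound, are challenged with thapsigargin to empty ER calcium stores; after 4 h, coelenterazine is added directly to the medium and luminescence is imaged.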

Glucocorticoid receptor (Homo sapiens), sequence (P04150 whole entry, looked up, the tested form may be a part): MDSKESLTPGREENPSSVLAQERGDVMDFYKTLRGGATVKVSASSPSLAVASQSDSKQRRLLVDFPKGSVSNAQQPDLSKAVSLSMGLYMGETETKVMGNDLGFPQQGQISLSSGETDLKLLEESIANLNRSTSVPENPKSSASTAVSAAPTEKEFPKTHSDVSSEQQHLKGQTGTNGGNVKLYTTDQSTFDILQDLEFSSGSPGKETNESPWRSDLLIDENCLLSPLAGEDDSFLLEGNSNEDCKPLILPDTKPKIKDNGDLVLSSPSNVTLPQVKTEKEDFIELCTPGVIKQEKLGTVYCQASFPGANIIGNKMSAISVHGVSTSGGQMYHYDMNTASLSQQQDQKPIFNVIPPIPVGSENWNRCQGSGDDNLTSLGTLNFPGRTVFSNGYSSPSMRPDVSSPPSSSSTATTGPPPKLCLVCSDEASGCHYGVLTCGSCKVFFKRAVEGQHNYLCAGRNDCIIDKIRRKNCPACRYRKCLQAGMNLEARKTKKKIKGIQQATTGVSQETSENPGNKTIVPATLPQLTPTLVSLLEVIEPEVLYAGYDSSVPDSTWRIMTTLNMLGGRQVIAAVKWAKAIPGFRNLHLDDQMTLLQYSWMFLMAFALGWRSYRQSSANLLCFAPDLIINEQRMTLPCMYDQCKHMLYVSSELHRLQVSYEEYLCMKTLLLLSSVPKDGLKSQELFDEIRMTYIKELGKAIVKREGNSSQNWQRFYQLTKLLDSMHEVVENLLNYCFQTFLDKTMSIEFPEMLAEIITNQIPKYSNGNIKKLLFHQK
Cytochrome P450 2C19 (Homo sapiens), sequence (P33261 whole entry, looked up): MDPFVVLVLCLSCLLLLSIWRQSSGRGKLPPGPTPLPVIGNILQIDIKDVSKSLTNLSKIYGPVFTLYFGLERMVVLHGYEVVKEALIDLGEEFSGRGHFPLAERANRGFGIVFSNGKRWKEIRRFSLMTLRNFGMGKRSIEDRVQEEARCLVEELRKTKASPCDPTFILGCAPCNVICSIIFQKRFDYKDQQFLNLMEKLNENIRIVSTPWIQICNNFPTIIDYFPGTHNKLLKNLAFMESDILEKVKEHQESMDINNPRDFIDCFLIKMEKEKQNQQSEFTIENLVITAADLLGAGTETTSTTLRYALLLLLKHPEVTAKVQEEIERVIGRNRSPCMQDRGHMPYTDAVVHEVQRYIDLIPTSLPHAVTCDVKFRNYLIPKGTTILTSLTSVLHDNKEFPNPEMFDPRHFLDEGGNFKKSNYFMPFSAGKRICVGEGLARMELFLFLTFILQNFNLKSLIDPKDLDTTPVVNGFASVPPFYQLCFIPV
DNA dC->dU-editing enzyme APOBEC-3G (Homo sapiens), sequence (Q9HC16 whole entry, looked up): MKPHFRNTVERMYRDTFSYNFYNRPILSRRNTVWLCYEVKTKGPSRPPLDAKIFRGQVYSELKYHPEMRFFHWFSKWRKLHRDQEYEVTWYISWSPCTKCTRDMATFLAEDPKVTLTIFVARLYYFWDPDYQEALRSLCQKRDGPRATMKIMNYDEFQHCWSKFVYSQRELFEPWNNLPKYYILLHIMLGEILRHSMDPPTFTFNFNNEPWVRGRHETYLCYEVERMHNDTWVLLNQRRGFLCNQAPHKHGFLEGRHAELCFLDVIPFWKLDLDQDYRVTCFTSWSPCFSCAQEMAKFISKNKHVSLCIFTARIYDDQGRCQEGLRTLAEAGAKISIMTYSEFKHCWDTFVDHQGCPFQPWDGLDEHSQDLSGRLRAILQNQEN
3',5'-cyclic-AMP phosphodiesterase 4B (Homo sapiens), sequence (Q07343 whole entry, looked up): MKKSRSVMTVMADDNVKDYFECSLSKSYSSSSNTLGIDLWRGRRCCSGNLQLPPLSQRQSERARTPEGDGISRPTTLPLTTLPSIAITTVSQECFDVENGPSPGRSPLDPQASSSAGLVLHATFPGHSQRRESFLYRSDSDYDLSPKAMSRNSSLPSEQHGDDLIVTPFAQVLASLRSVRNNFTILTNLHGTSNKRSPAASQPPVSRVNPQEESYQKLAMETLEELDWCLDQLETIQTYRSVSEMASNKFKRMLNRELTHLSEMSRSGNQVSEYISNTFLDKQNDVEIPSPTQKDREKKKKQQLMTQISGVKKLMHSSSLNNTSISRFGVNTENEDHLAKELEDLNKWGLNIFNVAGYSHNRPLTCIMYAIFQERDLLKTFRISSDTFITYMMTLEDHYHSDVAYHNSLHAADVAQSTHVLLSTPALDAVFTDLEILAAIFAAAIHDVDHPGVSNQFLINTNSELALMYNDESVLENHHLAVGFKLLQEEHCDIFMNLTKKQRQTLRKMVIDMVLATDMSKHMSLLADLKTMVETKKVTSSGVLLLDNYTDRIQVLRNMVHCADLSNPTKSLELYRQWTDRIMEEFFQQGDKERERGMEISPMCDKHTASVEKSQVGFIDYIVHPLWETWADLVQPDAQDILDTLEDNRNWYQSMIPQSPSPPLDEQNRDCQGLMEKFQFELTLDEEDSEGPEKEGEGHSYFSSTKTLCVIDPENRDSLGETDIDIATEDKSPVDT
Cytochrome P450 2D6 (Homo sapiens), sequence (P10635 whole entry, looked up): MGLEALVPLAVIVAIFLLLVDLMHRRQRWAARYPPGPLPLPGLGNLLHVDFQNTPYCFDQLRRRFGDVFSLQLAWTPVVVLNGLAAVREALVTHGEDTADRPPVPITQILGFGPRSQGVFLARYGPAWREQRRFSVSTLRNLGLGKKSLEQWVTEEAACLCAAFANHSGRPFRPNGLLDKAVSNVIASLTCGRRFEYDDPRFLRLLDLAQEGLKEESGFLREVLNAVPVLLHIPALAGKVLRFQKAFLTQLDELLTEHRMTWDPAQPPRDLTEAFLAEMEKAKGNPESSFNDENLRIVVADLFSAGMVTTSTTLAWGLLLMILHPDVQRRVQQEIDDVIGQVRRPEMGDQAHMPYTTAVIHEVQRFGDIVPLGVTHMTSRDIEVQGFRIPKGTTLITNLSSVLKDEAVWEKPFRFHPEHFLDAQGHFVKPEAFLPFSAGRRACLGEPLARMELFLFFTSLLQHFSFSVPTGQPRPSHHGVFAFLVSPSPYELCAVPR
Cytochrome P450 2C9 (Homo sapiens), sequence (P11712 whole entry, looked up): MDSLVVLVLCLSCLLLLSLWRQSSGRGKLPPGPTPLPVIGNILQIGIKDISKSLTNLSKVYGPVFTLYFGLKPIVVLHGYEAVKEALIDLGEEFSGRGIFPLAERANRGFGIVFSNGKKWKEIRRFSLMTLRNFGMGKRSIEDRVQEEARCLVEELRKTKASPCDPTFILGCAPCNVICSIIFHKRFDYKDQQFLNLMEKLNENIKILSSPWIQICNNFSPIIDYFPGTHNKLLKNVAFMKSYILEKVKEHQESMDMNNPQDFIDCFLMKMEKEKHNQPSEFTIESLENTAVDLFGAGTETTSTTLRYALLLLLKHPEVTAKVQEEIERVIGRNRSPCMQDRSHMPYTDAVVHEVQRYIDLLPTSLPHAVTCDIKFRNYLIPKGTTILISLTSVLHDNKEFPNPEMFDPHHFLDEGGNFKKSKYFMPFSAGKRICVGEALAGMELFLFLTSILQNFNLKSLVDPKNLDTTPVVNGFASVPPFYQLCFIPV
Cytochrome P450 1A2 (Homo sapiens), sequence (P05177 whole entry, looked up): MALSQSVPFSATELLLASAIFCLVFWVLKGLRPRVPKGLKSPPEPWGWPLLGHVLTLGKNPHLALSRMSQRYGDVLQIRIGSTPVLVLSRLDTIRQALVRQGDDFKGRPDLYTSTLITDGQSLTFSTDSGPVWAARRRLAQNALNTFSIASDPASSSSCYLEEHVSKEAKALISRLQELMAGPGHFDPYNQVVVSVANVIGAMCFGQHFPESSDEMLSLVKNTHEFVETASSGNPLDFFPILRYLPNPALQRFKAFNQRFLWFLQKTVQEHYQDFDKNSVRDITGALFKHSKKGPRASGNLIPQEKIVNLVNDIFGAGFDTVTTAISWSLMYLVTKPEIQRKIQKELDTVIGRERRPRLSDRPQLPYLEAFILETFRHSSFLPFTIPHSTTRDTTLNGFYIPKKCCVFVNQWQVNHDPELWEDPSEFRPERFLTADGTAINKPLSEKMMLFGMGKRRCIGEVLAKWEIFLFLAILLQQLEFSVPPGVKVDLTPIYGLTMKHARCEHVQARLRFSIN
Rap guanine nucleotide exchange factor 4 (Homo sapiens), sequence (Q8WZA2 whole entry, looked up): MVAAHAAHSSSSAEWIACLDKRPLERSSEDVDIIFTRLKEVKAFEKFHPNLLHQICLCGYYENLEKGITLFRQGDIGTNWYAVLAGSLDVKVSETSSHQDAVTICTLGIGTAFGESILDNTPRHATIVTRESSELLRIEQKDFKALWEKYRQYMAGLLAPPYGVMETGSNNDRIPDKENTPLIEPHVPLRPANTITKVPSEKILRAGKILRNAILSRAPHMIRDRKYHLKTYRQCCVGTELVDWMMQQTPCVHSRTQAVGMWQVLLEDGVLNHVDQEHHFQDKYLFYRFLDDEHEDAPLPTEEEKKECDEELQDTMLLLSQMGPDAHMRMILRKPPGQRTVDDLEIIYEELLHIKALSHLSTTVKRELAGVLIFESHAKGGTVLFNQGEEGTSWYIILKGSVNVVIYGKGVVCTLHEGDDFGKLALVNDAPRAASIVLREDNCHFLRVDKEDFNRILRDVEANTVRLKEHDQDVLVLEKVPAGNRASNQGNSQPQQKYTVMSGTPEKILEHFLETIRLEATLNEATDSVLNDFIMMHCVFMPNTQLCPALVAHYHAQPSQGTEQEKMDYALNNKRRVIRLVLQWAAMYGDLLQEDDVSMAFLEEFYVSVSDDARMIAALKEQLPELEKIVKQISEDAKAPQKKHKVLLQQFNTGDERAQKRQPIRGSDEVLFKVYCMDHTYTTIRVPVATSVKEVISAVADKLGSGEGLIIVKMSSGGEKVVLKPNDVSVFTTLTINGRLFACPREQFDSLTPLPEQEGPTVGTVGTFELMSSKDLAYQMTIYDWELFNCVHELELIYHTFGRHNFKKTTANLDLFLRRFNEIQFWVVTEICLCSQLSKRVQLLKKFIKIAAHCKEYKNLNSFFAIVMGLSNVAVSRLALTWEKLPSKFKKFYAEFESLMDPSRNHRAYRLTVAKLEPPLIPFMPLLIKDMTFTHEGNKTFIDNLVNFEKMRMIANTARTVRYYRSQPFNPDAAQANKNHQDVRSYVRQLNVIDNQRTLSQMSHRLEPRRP

COc1ccccc1N1CCN(C[C@@H](O)COc2cccc3ccccc23)CC1
inactive: activity change, negative = inhibition ([1]; at 17.2 µM (top of the series)) 4.94% | activity change, negative = inhibition ([1]; at 38 µM (top of the series)) 2.88% | activity change, negative = inhibition ([3]; at 17.2 µM (top of the series)) -8.94% | activity change, negative = inhibition ([3]; at 38 µM (top of the series)) -1.67% | activity, negative = inhibition [4] -4.93% | Potency [5] > 46 µM and > 20.6 µM | Potency [6] > 46 µM and > 20.6 µM | Potency [7] | Potency [8] | outcome [9] | Potency [10] | Potency [11] | Potency [14] | outcome [15] | outcome [16] | outcome [17] | activity change, negative = inhibition ([18]; at 25.7 µM (top of the series)) -0.494% | Potency [19] | Potency [20] | Potency [21] | outcome [22] | outcome [23]
-0.579%: max response ([18]; measured here: lipid channel max response)
-0.0145%: max response ([18]; measured here: cell count channel max response)
active: Potency [2] 20 µM and 31.6 µM | Potency [12] 794 nM and 316 nM and 126 nM | Potency [13] 6.31 µM and 7.94 µM and 1.58 µM

Cc1c(-c2ccc(Cl)cc2)noc1C1CCN(CCc2ccccc2)CC1
inactive: Potency [5] > 46 µM | Potency [6] > 46 µM | Potency [8] | Potency [20] | Potency [21] | Potency [24]

CC(C)C[C@@H](NC(=O)OCC1c2ccccc2-c2ccccc21)C(=O)O
inactive: Potency [5] > 46 µM | Potency [6] > 46 µM | Potency [20] | Potency [21] | Potency [24]
